{"source": "PubChem BioAssay AID2283227", "about": "(EPA ToxCast)", "note": "Inconclusive results are not listed. Calls of active or inactive are those of the source. Rule for the calls: active = hit-call score of the fitted dose curve at least 0.9, where 1 is the maximum; inconclusive = response in the unintended direction; inactive = score below 0.9.", "data": [{"system": "pig Methylenetetrahydrofolate Reductase (MTHFR), gene 397180", "experiment": "NVS_ENZ_pMTHFR: NovaScreen (NVS) Enzymatic Assay for pig Methylenetetrahydrofolate Reductase (MTHFR)", "description": "NVS_ENZ_pMTHFR is a biochemical, single-readout assay that uses extracted gene-proteins from Porcine kidney in a tissue-based cell-free assay. Measurements were taken 1 hour after chemical dosing in a 96-well plate.NVS_ENZ_pMTHFR is one of one assay component(s) measured or calculated from the NVS_ENZ_pMTHFR assay. It is designed to make measurements of enzyme activity, a form of enzyme reporter, as detected with scintillation counting signals by Lysate-based radiodetection technology.Data from the assay component NVS_ENZ_pMTHFR was analyzed into 1 assay endpoint. This assay endpoint, NVS_ENZ_pMTHFR, was analyzed in the positive analysis fitting direction relative to DMSO as the negative control and baseline of activity. Using a type of enzyme reporter, loss-of-signal activity can be used to understand changes in the enzymatic activity as they relate to the gene MTHFR. Furthermore, this assay endpoint can be referred to as a primary readout, because this […] where this one serves a enzymatic activity function. To generalize the intended target to other relatable targets, this assay endpoint is annotated to the oxidoreductase intended target family, where the subfamily is methylenetetrahydrofolate reductase.\nBinding assays used specific radioligands (tritiated, iodinated) with non-radioactive competitive displacement ligands in agonist or antagonist protocols (as indicated) and various reference compounds and inhibitors to titrate specific binding to receptors and transporters. Most enzyme assays (CYPs, kinases, phosphatases, proteases, HDACs) used recombinant protein and specific substrates (fluorescence mostly, some colorimetric and radioactive) and inhibitors, followed by a biochemical separation of substrate and product. All assays for the biochemical HTS were initially run in duplicate at a single concentration (10 uM for CYP450 assays and 25 uM for all others). Assay-chemical combinations meeting a pre-defined threshold (e.g., 30% inhibition and other criteria defined below) were then run in singleton concentration-response format with maximum concentration of 20 uM for CYPs and 50 uM for all others. Each assay was run with positive and negative controls, and concurrent controls on every plate. The follow-up (secondary) screen tested active chemical-pairs in concentration series, as well as a few additional assays not tested in the primary screen, some selected negative inactives, and several cases re-run in the concentration series for confirmatory purposes.", "values": [{"smiles": "CC(=NC#N)N(C)Cc1ccc(Cl)nc1", "outcome": "inactive"}, {"smiles": "CCCCOC(=O)c1ccccc1C(=O)O", "outcome": "inactive"}, {"smiles": "N#Cc1c[nH]cc1-c1cccc2c1OC(F)(F)O2", "outcome": "inactive"}, {"smiles": "CC(C)(C)C(=O)C(Oc1ccc(Cl)cc1)n1cncn1", "note": "(stereo unspecified)", "outcome": "inactive"}, {"smiles": "CCCCOCN(C(=O)CCl)c1c(CC)cccc1CC", "outcome": "inactive"}, {"smiles": "COC(=O)c1c(C(F)F)nc(C(F)(F)F)c(C2=NCCS2)c1CC(C)C", "AC50": "6.46 µM (active)"}, {"smiles": "CC(C)Oc1cc(-n2nc(C(C)(C)C)oc2=O)c(Cl)cc1Cl", "outcome": "inactive"}, {"smiles": "COc1nc(C)nc(NC(=O)NS(=O)(=O)c2ccccc2Cl)n1", "outcome": "inactive"}, {"smiles": "CN(C)c1nc(=O)n(C2CCCCC2)c(=O)n1C", "outcome": "inactive"}, {"smiles": "CCc1cccc(CC)c1N(COC)C(=O)CCl", "outcome": "inactive"}, {"smiles": "COP(=O)(OC)OC=C(Cl)Cl", "outcome": "inactive"}]}]}
